In all, about 69,000 compounds went through this assay and about 950 (1.4%) showed an effect of 50% or more. The list comes from a sample in which strong results are over-represented; it also holds similar structures and randomly drawn compounds.
What follows are compounds tested on Mycobacterium tuberculosis (assay: Cornell M. t heat shock assay; note: in the data most compounds retested in dose-response had high values).
Type: functional, organism-based
Parameters: dose or concentration left out as unconfirmed

Structure (SMILES) | Percent Effect [%]
O=S(=O)(Cc1ccccc1)NCCNc1ccc(-n2cccc2)nn1 | -9.655
Cn1cccc1C(=O)N1CC[C@@H]2[C@@H]1CC(=O)N2CCN1CCOCC1.O=C(O)C(F)(F)F | -25.84
COCc1ncn2c1CN(C(=O)c1ccc3ccccc3n1)CC2.O=C(O)C(F)(F)F | -56.59
Cc1nc(C)n(CC2CCCN2Cc2cn3ccsc3n2)n1 (stereo unspecified) | 52.44
CCc1cn[nH]c1C1CCN(c2cc(C)c3cccc(OC)c3n2)CC1 | 85.21
COCc1nc(-c2ccnc(N3CCNCC3)n2)no1.Cl.Cl | 24.05
CNc1cncc(C2CCCN2Cc2ccn(C)n2)n1 (stereo unspecified) | -19.6
Cc1c(C(=O)NC2=NCCS2)cnn1-c1ccc(Br)cc1 | 23.54
CCO[C@@H]1CC[C@H]2[C@H]1OCCN2CC1CCC1.O=C(O)C(F)(F)F | -27.51
CN(C)C[C@]12COC[C@H]1CN(C(=O)CCc1ccccc1)C2.O=C(O)C(F)(F)F | -31.23
Cc1nc(C2CCNC2)nc2c1CCC(=O)N2C.Cl (stereo unspecified) | 7.271
O=C(O)CCC(=O)Nc1nn(Cc2ccccc2Cl)cc1Cl | 2.15
Cc1ccn(-c2ccccc2NCc2ccccn2)n1 | 31.75
Cc1cccc(CN2C(=O)CCC23CCNCC3)n1.O=C(O)C(F)(F)F.O=C(O)C(F)(F)F | -5.538
CS(=O)(=O)N1C[C@@H]2CC[C@H](C1)N(Cc1ccsc1)C2 | 18.67
Cc1nc(-c2ccccc2)cc2nn(CC(N)=O)c(=O)n12 | 80.99
CN1C[C@H](O)C[C@H]1c1nc(-c2ccc(OC(F)(F)F)cc2)no1 | -7.267
Cc1ccc(S(=O)(=O)c2ncccc2CN2CCOCC2)cc1 | -21.96
COCCN1CCC2(CC1)CC(NC(=O)COC)c1ccccc1O2.O=C(O)C(F)(F)F (stereo unspecified) | -4.974
CN(Cc1noc(C2CC2)n1)C1CCN(Cc2ccc(F)c(F)c2)C1 (stereo unspecified) | -5.311
Cc1nccc(CN2CC[C@H](Oc3cccc(F)c3)[C@@](C)(O)C2)n1 | -10.08
Cc1cc(N(C)Cc2c(C)noc2C)n2nc(C)c(C)c2n1 | -31.35
Cc1[nH]/c(=N\C(=O)c2csc(NCC(C)C)n2)sc1C | 103.2

Structure (SMILES) | Percent Effect [%]
c1ccc(-c2nc(CN3CCn4c(nnc4C4CC4)C3)cs2)cc1 | 10.73
CNC(=O)CN1CCOCC12CCN(C(=O)c1ccccc1)CC2.O=C(O)C(F)(F)F | -17.78
CO[C@H]1CCN(S(=O)(=O)c2cccnc2)[C@@H]2CN(CC3CC3)C[C@H]12.O=C(O)C(F)(F)F.O=C(O)C(F)(F)F | 2.331
CNC[C@H]1CC[C@H](c2cc(CN(C)S(=O)(=O)N(C)C)n(C)n2)CC1.Cl | -16.56
CCc1cnc(CN(C)C2CCN(CC(=O)Nc3cc(C)on3)C2)o1 (stereo unspecified) | -19.35
CC1CN(CC(=O)NC2CCCC2)CCN1c1ccc2nncn2n1 (stereo unspecified) | 176.2
O=C(C1CCCO1)N1CCc2ncnc(NC3CCC3)c2CC1.O=C(O)C(F)(F)F (stereo unspecified) | -8.605
COCCN1CCN(c2ccc3ccc(C(=O)NC4CC4)cn23)CC1 | -14.38
COCCn1ccc2cc(C(=O)N3CCN(S(C)(=O)=O)CC3)ccc21 | 72.24
CCCc1cncnc1N1CCC(NCc2ccncc2)CC1 | 4.573
COCC(O)CN1CC(C)(C)CN(C(=O)CCc2ccccc2)CC1=O (stereo unspecified) | 27.88
Clc1ccc(OCCNCCn2cccn2)cc1 | -6.93
Cc1cnn(CC2CCCN2Cc2ncc(-c3ccc(F)cc3)o2)c1 (stereo unspecified) | -10.3
CC(C)(C)[S+]([O-])CCNC(=O)c1csc(NC2CC2)n1 (stereo unspecified) | -16.11
O=C(O)c1cc(/C=C/c2ccc3ccccc3c2)ncn1 | 55.05
Cc1noc(C)c1CN1CCc2c(CNc3nccs3)n[nH]c2C1.O=C(O)C(F)(F)F | 8.041
CN1CCN(c2ccc3ccc(C(=O)N4CCCCO4)cn23)CC1.O=C(O)C(F)(F)F | 28.6
COCCNC(=O)c1cn(C(C)(C)C)c2ncccc12 | 84.66
CN1CCN(C(=O)c2ncn3c2CN(C)S(=O)(=O)c2ccccc2-3)CC1.O=C(O)C(F)(F)F | -21.31
c1ccc(O[C@H]2COCCN(Cc3c[nH]c4ccccc34)C2)cc1 | 78.8
c1ccc2c(c1)CN(c1ncnc3c1CCNC3)CCO2 | 22.91
O=C(O)C(F)(F)F.O=C1C[C@H]2[C@@H](CCN2C(=O)c2ccc[nH]2)N1CCN1CCCC1 | -37.83
Cc1ccc(CN2CC[C@H]3OCC[C@@H](C(=O)N4CCCCO4)[C@@H]3C2)o1.O=C(O)C(F)(F)F | -16.6

Structure (SMILES) | Percent Effect [%]
CNc1cc(C)nc(N2Cc3cnn(Cc4ccc(F)cc4)c3C2)n1 | -20.76
Cn1c2c(ccc1=O)CCN(Cc1ccoc1)CC2.O=C(O)C(F)(F)F | -16.65
CCCc1nc(CN2CCCC(Cn3cncn3)C2)no1 (stereo unspecified) | -9.9
CCc1cnc(N2CCC3(CCN(Cc4cccc(C)c4)C3=O)C2)nc1 (stereo unspecified) | -25.62
CC(C)CN1CC[C@@H]2[C@H](CC1)N(S(C)(=O)=O)CCS2(=O)=O.O=C(O)C(F)(F)F | -8.964
c1cc(-c2cncnc2)cc(-c2ccn(CC3CCNC3)n2)c1 (stereo unspecified) | 8.343
COCC1c2nnn(CC3CC3)c2CCN1C(=O)c1cc(C)on1 (stereo unspecified) | 9.302
Fc1cnc(N2CCO[C@H]3[C@H](OCCN4CCCC4)CC[C@@H]32)nc1.O=C(O)C(F)(F)F | -1.217
O=C(Nc1cccnc1)[C@H]1C[C@@H]2CN(S(=O)(=O)C3CC3)C[C@H]1O2 | -11.95
Cc1csc(C(Cc2ccsc2)NC(=O)CN(C)Cc2cccnc2)n1.Cl (stereo unspecified) | -9.769
Cn1cc(C2CCCN2CCCn2c(=O)oc3ccccc32)cn1 (stereo unspecified) | -2.71
Cc1ccc(CCNc2nc(-c3ccncc3)nc3c2CCNCC3)o1 | 6.799
CC(=O)c1ccc(Nc2nc(N)nc3c2nc(C)n3C)cc1 | 10.63
CSc1ccc(CNC(c2ccccc2)c2nccn2C)cc1 (stereo unspecified) | 105.2
O=C(CCCNC(=O)C1CCCO1)Nc1ccc(Cl)cc1 (stereo unspecified) | -4.15
COCC(=O)N1CCN(Cn2nc(C)c(Br)c2C)CC1 | -1.426
COc1ccc(F)c(CN2CCC(c3cc(O)nc(C)n3)C2)c1.O=C(O)CC(O)(CC(=O)O)C(=O)O (stereo unspecified) | -13.93
COC(C(=O)NCc1c(C)nc2cc(=O)[nH]n2c1C)c1ccccc1 (stereo unspecified) | 5.148
Cc1nc(C)n(CC2CCCN2CC(=O)Nc2cc(C(C)C)no2)n1 (stereo unspecified) | -40.94
N#Cc1ccc(C(=O)N2CC[C@H]3[C@@H]2CCC(=O)N3c2cccnc2)cc1.O=C(O)C(F)(F)F | 0.7242
Cc1cc(NCCNc2ccc(C#N)cn2)nc(C)n1 | -18.17
COCCN1CCO[C@H]2CN(Cc3cccc(C)n3)C[C@H]21.O=C(O)C(F)(F)F.O=C(O)C(F)(F)F | -1.731
O=C(CCN1CCC(C(=O)c2cc(F)ccc2F)CC1)NC1CC1 | -9.281

Structure (SMILES) | Percent Effect [%]
Cn1nccc1-c1nnn2c1COCC(CNCC1CC1)C2.O=C(O)C(F)(F)F.O=C(O)C(F)(F)F (stereo unspecified) | 30.33
Cc1noc(C)c1CN1C[C@H]2CN(Cc3cccc(F)c3)C[C@H]2C1.O=C(O)C(F)(F)F.O=C(O)C(F)(F)F | 1.076
O=C(N[C@H]1CCCC[C@@H]1O)c1ccc2nc(-c3ccccc3)[nH]c2c1 | 0.8647
CC(C)c1nn(C)c(N(C)C)c1CNC(C)c1ccc2c(c1)OCO2.Cl (stereo unspecified) | 11.17
c1cnn(CCN2CCOC(Cn3cccn3)C2)c1 (stereo unspecified) | -7.25
O=C(NC[C@H]1OC[C@@H]2CCN(Cc3ccco3)C[C@@H]21)c1ccnnc1.O=C(O)C(F)(F)F | -10.06
CCN1Cc2cc(F)ccc2N(CC(O)C(F)(F)F)CCC1=O (stereo unspecified) | 51.9
CCN1Cc2ccccc2N(C(=O)C2CCC2)CCC1=O | 52.52
Cc1nnc2n1CCN(Cc1csc(-c3cnn(C)c3)n1)C2 | -22
CN(C)C(=O)COCC1CN(Cc2ccco2)Cc2ncn(C)c21.O=C(O)C(F)(F)F.O=C(O)C(F)(F)F (stereo unspecified) | 31.48
CC(C1CCN(Cc2ccc(N(C)C)nc2)CC1)N1CCOCC1 (stereo unspecified) | -22.49
Cc1nn(C)c2nc(-c3ccccn3)nc(NC[C@@H]3CCCO3)c12 | 93.55
CCc1cc(=O)n(CC(=O)NCC2CCCO2)c(-c2cccc(F)c2)n1 (stereo unspecified) | 19.5
CC(C)(C)c1cc(CN2C[C@@H]3CC[C@H](C2)N(Cc2ccccn2)C3)n[nH]1 | 82.46
CCCn1cc(-c2cc(-c3ccoc3)c(C#N)c(N)n2)c(C)n1 | 75.39
Cc1cc(=O)[nH]c(-n2nc(-c3ccccc3)cc2N)n1 | 105.3
Nc1ncccc1CN1C[C@@H]2CC[C@H](C1)N(CC1CC1)C2=O | -11.72
Cc1ccc([C@]2(O)CC[C@H]3CN(Cc4cccc(F)c4F)C[C@H]32)nc1.O=C(O)CC(O)(CC(=O)O)C(=O)O | 2.948
COCCCNC(=O)Nc1ncc(-c2cccc(OC)c2)n1CCOC | -7.26
COC1CN(C(=O)CC2CCCC2)CCC(=O)N(C)c2ccccc21 (stereo unspecified) | 50.44
COCCN1CCC2(CC1)CN(C(=O)c1ccco1)CCO2.O=C(O)C(F)(F)F | -23.42
CC(=O)N1CCO[C@@H]2CN(S(=O)(=O)c3cccnc3)C[C@@H]2C1.O=C(O)C(F)(F)F | 22.17
